# Measurements taken from PubChem BioAssay AID504843 (Broad Institute, 2011).
# Out of some 1,200 compounds screened, about 360 (30%) were called active. How the calls were made is not given here. Not all results are given here. Where a call stands in place of a potency, no number is given. Potency and affinity values are given separately.
# Assay: bacterial growth inhibition, dose response, counter-screen, BacTiter-Glo luminescence, cherry-picked samples (AID 504843);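 further: growth measured after 8 h incubation at 30 °C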
# Details: BacTiter-Glo ATP luminescence; series mostly up to 15 µM
row,Compound,outcome
1,O=C(Nc1ccccc1F)C1CCN(C(=O)Cc2ccccc2)CC1,inactive
2,O=C(CCNC(=O)C1CCN(S(=O)(=O)c2ccc(F)cc2)CC1)Nc1nccs1,inactive
3,CC(=O)Nc1ccc(NC(=O)CSc2ccccn2)cc1,inactive
4,O=C(CCC(=O)Nc1ccccc1)N/N=C/c1ccncc1,inactive
5,C/C=C(/C)C(=O)Nc1cccc(C2=NOC3(C2)C[C@H](C(N)=O)N(C(=O)c2ccc(Cl)cc2)C3)c1 (some centres undefined),inactive
6,Cc1ccc(S(=O)(=O)N2CCC(C(=O)Nc3nnc(C)s3)CC2)cc1,inactive
7,Cc1nc2ccc(NC(=O)C3CCN(S(=O)(=O)c4cccs4)CC3)cc2s1,inactive
8,Cc1noc(C)c1COc1ccccc1C(=O)NC1CCC(C)CC1 (centres undefined),inactive
9,N#Cc1cccc(C(=O)OCC(=O)NCc2ccco2)c1,inactive
10,Cc1cccc(N(CC(=O)NC(C)(C)C)C(=O)CCC(=O)Nc2nccs2)c1,inactive
11,CS(=O)(=O)N(CC(=O)NC1CCCC1)c1cccc(F)c1,inactive
12,O=c1cc(O)nc[nH]1,inactive
13,CCOc1cc(C(=O)N2CCCN(C)CC2)cc(OCC)c1OCC,inactive
14,O=C(Cn1cc2c(n1)CCCCC2)N1CCc2ccccc2C1,inactive
15,COc1ccc(CN(C(=O)/C=C/c2ccccc2Cl)C2CCS(=O)(=O)C2)cc1 (centres undefined),inactive
16,Cn1c(-c2ccccc2)cnc1SCc1nc2ccccc2c(=O)[nH]1,inactive
17,CCOC(=O)c1c(NC(=O)CSc2n[nH]c(CNc3ccccc3)n2)sc(C)c1C,inactive
18,Cc1nn2c(COc3ccc(NC(=O)c4ccccc4Cl)cc3)nnc2c2ccccc12,inactive
19,COc1ccc(NC(=O)c2ccc(Oc3ncccn3)cc2)cc1,inactive
20,CCn1ccnc1CN(C)C(=O)c1cc(COc2ccc(Cl)cc2OC)on1,inactive
21,COc1ccc(NC(=O)Cn2ncc(Cl)c(Cl)c2=O)cc1S(=O)(=O)N1CCOCC1,inactive
22,CCN(CC(=O)NCc1ccc(F)cc1)CC(=O)Nc1ccc(S(=O)(=O)N2CCCC2)cc1,inactive
23,COc1ccccc1OCCNC(=O)Cc1ccc(S(=O)(=O)N2CCOCC2)s1,inactive
24,O=C(CSc1nc(O)c(Cc2ccccc2F)c(=O)[nH]1)N1CCCCCC1,inactive
25,COc1ccc(-c2csc(NC(=O)C3COc4ccccc4O3)n2)cc1OC (centres undefined),inactive
26,COc1ccc2c(c1)c(C(O)CN1CCC(Cc3ccccc3)CC1)c(C)n2C (centres undefined),inactive

row,Compound,outcome
1,O=C(CN1CCN(c2ccc(O)cc2)CC1)Nc1ccc2c(c1)OCCO2,inactive
2,Cc1c(Nc2ncnc3c2cnn3-c2ccccc2)c(=O)n(-c2ccccc2)n1C,inactive
3,CCOc1ccc(S(=O)(=O)N2CCCCC2)cc1NC(=O)CN1C(=O)NC(CC)(c2ccccc2)C1=O (centres undefined),inactive
4,COc1ccc(S(=O)(=O)N2CCOCC2)cc1NC(=O)c1ccc2c(c1)OCO2,inactive
5,Cc1cc(C)c(C(N)=O)c(Nc2ccc3c(c2)OCCO3)n1,inactive
6,CCN(CC)CCn1c(=N)n(CC(O)COc2cccc(C)c2)c2ccccc21 (centres undefined),inactive
7,Cc1ccc(CC(=O)NCCS(=O)c2ccc(Cl)cc2)cc1 (centres undefined),inactive
8,O=C(CN1CCN(Cc2ccc(Cl)cc2)CC1)N/N=C/c1c[nH]c2ccccc12,inactive
9,CCOC(=O)[C@H]1[C@H]2COc3ccc(OC)cc3[C@H]2N2C(=O)CN(Cc3ccccc3)C(=O)[C@@]12C,inactive
10,O=C(CSc1nccc(=O)[nH]1)c1cc2ccccc2o1,inactive
11,CC(O/N=C/c1ccc(OC(F)F)cc1)C(=O)Nc1cccc(S(=O)(=O)N2CCOCC2)c1 (centres undefined),inactive
12,Cc1ccc(S(=O)(=O)N2CCOCC2)cc1NC(=O)c1cc2ccccc2oc1=O,inactive
13,COc1ccc(N2CCN(C3CC(=O)N(c4ccc5c(c4)OCCO5)C3=O)CC2)cc1 (centres undefined),inactive
14,CCOC(=O)C1=C(C)Nc2ncnn2C1c1cc(Br)ccc1F (centres undefined),inactive
15,COC(=O)c1ccc(NC(=O)N2CCC(O)(c3cccnc3)CC2)cc1,inactive
16,CC(=O)Nc1sc(NC(=O)c2ccccc2)nc1-c1cccs1,inactive
17,Cc1ccc(C(=O)Nc2nc(C)c(C(=O)Nc3ccc4c(c3)CCC4)s2)cc1,inactive
18,CCCN(C(=O)Cn1c(C(F)(F)F)nc2ccccc21)C1CCS(=O)(=O)C1 (centres undefined),inactive
19,CC(C)=CCC/C(C)=C/CNC(=O)C[C@H]1C[C@H](C(=O)N2CCOCC2)[C@@]2(C)c3[nH]c4ccc(Cl)cc4c3CCN2C1=O,inactive
20,CC(=O)CSc1ncnc2sc3c(c12)CCC(C)C3 (centres undefined),inactive
21,CCOC(=O)Cc1c[nH]c2ccc([N+](=O)[O-])cc12,inactive
22,CCOCCCNC(=O)c1ccc(Cn2c(=S)[nH]c3c([nH]c4ccc(OC)cc43)c2=O)cc1,inactive
23,O=C(N/C(=C/c1ccccc1)C(=O)N1CCCCC1)c1ccc(Br)o1,inactive
24,CN(CC(=O)NCc1cccnc1)S(=O)(=O)c1ccccc1,inactive
25,O=C(NCc1ccccc1)c1ccc(F)c(F)c1,inactive
26,O=C(Nc1ccccc1Oc1ccccc1)c1ccc(Br)o1,inactive

row,Compound,outcome
1,O=C(CSc1ncnc2nc[nH]c12)c1ccc2ccccc2c1,inactive
2,O=C1NC(=O)C(c2ccccc2)(c2ccccc2)N1,inactive
3,CCN(CC)CC(=O)Nc1ccc(C)cc1C(=O)c1ccccc1,inactive
4,COc1cc(OC)cc(C(=O)N(CN2CCCC2=O)c2ccccc2OC)c1,inactive
5,CC(C)(C)NC(=O)C[C@H]1C[C@H](C(=O)N2CCOCC2)[C@@]2(CCC3CCCC3)c3[nH]c4cc(-c5ccco5)ccc4c3CCN2C1=O,inactive
6,CC(C)[C@@H](C(=O)N1CCNCC1)n1cc(CCO)nn1,inactive
7,Cc1nc(N)nc(Cl)c1Cc1ccc(Cl)cc1,inactive
8,COc1cccc(COC(=O)C2CC(=O)N(Cc3ccco3)C2)c1OC (centres undefined),inactive
9,CC(NC(=O)Nc1nccs1)(C(F)(F)F)C(F)(F)F,inactive
10,NC(=O)c1ccccc1NC(=O)COc1ccc2c(c1)OCO2,inactive
11,COC(=O)c1cnc(NNS(=O)(=O)c2ccc(C(F)(F)F)cc2)nc1C(F)(F)F,inactive
12,COCn1c(-c2cccc(Br)c2)nc2ccccc21,inactive
13,CNC(=O)C1CCN(S(=O)(=O)c2c(C)noc2/C=C/c2cccc(OC)c2)CC1,inactive
14,O=C(c1ccc2nc[nH]c2c1)N1CCN(c2ncc(C(F)(F)F)cc2Cl)CC1,inactive
15,Cc1ccc(NC(=O)c2cccs2)cc1S(=O)(=O)Nc1cccc(Cl)c1,inactive
16,O=C1c2ccccc2CC1Sc1nnc(-c2ccncc2)o1 (centres undefined),inactive
17,CC1=CC(=O)[C@@H](O)[C@@H](c2ccccc2Br)N1C,inactive
18,COc1ccc(NC(=O)CC2(CC(=O)O)CCCC2)cn1,inactive
19,COc1ccc2[nH]c(C(=O)N(C)c3ccc(F)cc3F)cc2c1,inactive
20,COc1cccc(NC(=O)CSc2nc3ccccc3c(=O)n2CCCC(=O)NCC2CCCO2)c1 (centres undefined),inactive
21,O=C(CSc1cn(CCNC(=O)c2c(F)cccc2F)c2ccccc12)NCC1CCCO1 (centres undefined),inactive
22,C=CCn1c(C)cc(C(=O)CSc2nnc3c(Cl)cc(Cl)cn23)c1C,inactive
23,CCN(C1CCS(=O)(=O)C1)S(=O)(=O)c1cc(C)ccc1C (centres undefined),inactive
24,Fc1ccc(-n2c(-c3ccc4ccccc4n3)n[nH]c2=S)cc1Cl,inactive
25,C=CCOc1cccc(C(=O)N2CCCC(CCC(=O)NCc3ccccc3F)C2)c1 (centres undefined),inactive
26,CC(C)c1cc(C(N)=O)c(NC(=O)c2cccc(COc3ccc(Cl)cc3)c2)s1,inactive

row,Compound,outcome
1,CC(=O)N1c2ccc(S(=O)(=O)N3CCC(C(=O)N4CCN(c5ccccc5F)CC4)CC3)cc2CC1C (centres undefined),inactive
2,O=C(CSc1nc2ccccc2c(=O)[nH]1)N1CCN(c2ccccc2F)CC1,inactive
3,CC(C)c1ccc(C2C(C#N)=C(N)Oc3c2oc(CO)cc3=O)cc1 (centres undefined),inactive
4,COC(=O)COc1ccc(-n2cnnn2)cc1,inactive
5,Cc1cccc(N(CC(=O)Nc2cccnc2)S(C)(=O)=O)c1,inactive
6,O=C(Nc1c2c(nn1-c1ccccc1)CS(=O)(=O)C2)c1cccs1,inactive
7,COc1ccc(-c2nc3ccccc3o2)cc1NC(=O)c1ccc(Br)o1,inactive
8,O=C(NNC(=S)Nc1cccc(Cl)c1)c1ccccc1OC(F)F,inactive
9,CC1CC(OC(=O)C(O)c2ccccc2)CC(C)(C)N1C (centres undefined),inactive
10,CCOc1ccc(-n2c(SCC(=O)O)nc3sc4c(c3c2=O)CCCC4)cc1,inactive
11,NC(=O)NC(=O)CSc1nc2sc(-c3ccccc3)cc2c(=O)n1-c1ccccc1,inactive
12,CCNc1nc(NC(C)(C)C)nc(N(CC)n2cnnc2)n1,inactive
13,O=C(NCC1CCCO1)C1CCCN(S(=O)(=O)c2ccc(F)cc2)C1 (centres undefined),inactive
14,CCCCS(=O)(=O)N1CCCC(C(=O)Oc2ccc(Cl)cc2)C1 (centres undefined),inactive
15,COc1ccccc1C(C[N+](=O)[O-])c1c[nH]c2ccccc12 (centres undefined),inactive
16,CCOC(=O)[C@H]1[C@H]2COc3ccc(Cl)cc3[C@@H]2N2C(=O)[C@H](C)NC(=O)[C@@]12C,inactive
17,O=C(c1ccc(-n2cncn2)c([N+](=O)[O-])c1)N1CCN(S(=O)(=O)c2ccc(Br)cc2)CC1,inactive
18,Cc1cc(C(=O)c2ccccc2)c(NC(=O)CCl)s1,inactive
19,CCCC(C(=O)NNC(=O)c1cc(C)oc1C)c1ccccc1 (centres undefined),inactive
20,O=C(O)c1ccc(/C=C2\SC(=Nc3ccccc3)N(c3ccccc3)C2=O)cc1,inactive
21,CCC1CCCCN1CCNC(=O)CNS(=O)(=O)c1ccc2nc(C)sc2c1 (centres undefined),inactive
22,Cc1ccccc1NC(=O)NCCN1C(=O)C2C3C=CC(C3)C2C1=O (centres undefined),inactive
23,CCOc1ccc(NC(=O)CN2C(=O)/C(=C3\SC(=S)N(C4CCS(=O)(=O)C4)C3=O)c3ccccc32)cc1 (centres undefined),inactive
24,COc1cc(C(=O)Oc2cc(C)cc(C)c2)cc(OC)c1OC,inactive
25,COc1ccc(C(=O)Nc2cnn(Cc3ccc(Cl)cc3)c2)cc1OC,inactive
26,CCOC(=O)CC(NC(=O)c1cccc2c1C(=O)N(Cc1cccnc1)C2)c1ccc(OCC)c(OC)c1 (centres undefined),inactive
